Compound activity as filed in PubChem BioAssay.
An excerpt weighted towards active compounds, which were near 4.6% of everything screened.
D1 agonist – activates the human D1 dopamine receptor. HEK293 T-REx D1 cells, calcium flux, agonist mode. P21728. AID 504660. activation, % at 2 µM. 360,000 compounds, 1% hits; note: 0% is about no effect
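Agonism was scored from calcium flux recorded over 180 s (1 read/s) after pintool compound addition, following a 10-cycle baseline. Cells were inducible force-coupled HEK293 TREx D1, plated overnight at 30 C and loaded with no-wash calcium dye.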
D1 PAM – human D1 dopamine receptor positive modulation; HEK293 TREx D1 cells, calcium flux, dopamine EC20 potentiation; P21728; potentiation, % at 10 µM; 360,000 compounds, 0.036% hits; AID 504651; in the data active = potentiation above about 30%; note: 0% is about no effect
D1 antag – blocks dopamine activation of the human D1 receptor. P21728. HEK293 TREx D1 cells, calcium flux, dopamine EC80; active compounds read low. activity change, negative = inhibition, % at 10 µM. 360,000 compounds, 3.2% hits. AID 504652; in the data active = activity change below about -30%; note: % is set by controls: 0 for no effect and ±100 for the full control effect
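Cells carrying a force-coupled, tetracycline-inducible human D1 receptor report calcium flux. Each well gets a 10 s baseline, compound with 180 s monitoring, then an EC80 dopamine stimulus with a second 180 s kinetic read.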
TRHR agonist-1 – TRH receptor (human) agonism. P34981. TRHR cells, calcium flux fluo-8, FDSS agonist mode. activation, % at 2 µM. 360,000 compounds, 0.18% hits. AID 493084; note: 0% is about no effect
Target sequence (P34981 whole entry, looked up): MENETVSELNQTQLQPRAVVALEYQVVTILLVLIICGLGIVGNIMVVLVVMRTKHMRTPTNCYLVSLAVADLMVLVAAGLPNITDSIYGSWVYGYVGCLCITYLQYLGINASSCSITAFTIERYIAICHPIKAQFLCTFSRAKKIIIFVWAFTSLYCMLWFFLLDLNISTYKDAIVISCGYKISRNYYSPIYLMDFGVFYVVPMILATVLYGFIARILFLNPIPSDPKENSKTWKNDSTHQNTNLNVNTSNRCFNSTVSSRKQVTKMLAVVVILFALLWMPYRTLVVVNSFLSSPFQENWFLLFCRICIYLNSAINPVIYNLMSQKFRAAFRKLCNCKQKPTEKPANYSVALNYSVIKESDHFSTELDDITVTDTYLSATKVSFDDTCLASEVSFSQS
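In this calcium-flux screen, cells bearing human TRHR are dye-loaded with fluo-8, baselined for 10 cycles, then exposed to library compounds; positive kinetic calcium responses during the agonist phase mark hits, with TRH as control.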
TRHR enhancer-1 – allosteric enhancers of human TRH receptor. P34981. TRHR cells, fluo-8 calcium fluorescence, EC20 TRH enhancement. enhancement, % at 2 µM. 360,000 compounds, 0.66% hits. AID 493056; in the data active = enhancement above about 30%; note: 0% is about no effect
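Enhancer read-out: after compound pinning and an initial kinetic agonist-mode read, an EC20 of TRH (10 nM final) was injected and fluo-8 calcium signal (Ex 480/Em 530) followed at 1 s/cycle for 100 cycles in TRHR-expressing cells.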
TRHR enhancer-2 – confirmation of human TRH receptor allosteric enhancers | shares compounds with TRHR enhancer-1 | TRH receptor cell assay, enhancer confirmation qHTS | activity change, negative = inhibition, % at 46.1 µM | 970 tested, under 10 active; active = well fitted curve in the direction sought with a large enough effect; inconclusive = small, poorly fitted or top-dose-only effect, or another doubt; inactive = no such curve, though single readings can be large; an effect the other way counts as inactive or inconclusive;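 note: compound effect scored on response to added TRH at EC20 of 10 nM; 0% is about no effect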
TRHR agonist-2 – human TRH receptor agonism confirmation; Potency, µM (doses to about 46.1 µM), without a hit: top-dose activation, actives largely listed as activators; TRHR-expressing cells, agonist activation read-out; shares compounds with TRHR enhancer-1; AID 493078; 970 compounds, 8% hits; active = well fitted curve in the direction sought with a large enough effect; inconclusive = small, poorly fitted or top-dose-only effect, or another doubt; inactive = no such curve, though single readings can be large; an effect the other way counts as inactive or inconclusive; note: potency is the fitted concentration of half-maximal effect; 0% is about no effect; nearly all actives have a fitted effect of over 75% in size
Active calls of the source: *; ? = inconclusive; / = no result shown. Cut-off read from the data, not from the text of the source, unless noted: active = activation above about 30%; inactive = the rest.

SMILES	D1 agonist	D1 PAM	D1 antag	TRHR agonist-1	TRHR enhancer-1	TRHR enhancer-2	TRHR agonist-2
Cc1cccn2c(=O)c(C=Nc3ccccc3)c(NCCO)nc12	1	0	-4	0	44*	-15	0%
COCCn1c(SCC(=O)Nc2ccc(Br)cc2)nc2c([nH]c3ccccc32)c1=O	2	2	-2	0	-6	/	/
COc1ccc(NC(=S)N(CCO)Cc2ccccc2)cc1	1	-6	0	0	-5	/	/
CCOC(=O)c1cncc(C#CCOC(=O)Nc2ccc(OC(F)(F)F)cc2)c1	26	-8	-34*	1	-13	/	/
COc1ccccc1CNC(=O)COC(=O)Cc1cccs1	2	0	8	-1	43*	-6	1%
Cc1ccc(C)c(CN2C(=O)CSc3ccc(C(=O)NCc4ccc(F)cc4)cc32)c1	0	0	18	0	-1	/	/
Cc1ccc(CNC(=O)c2cccc3c2C(=O)c2ccc(N4CCCCC4)cc2S3(=O)=O)cc1	97*	5	17	36*	12	-6	21µM*
COc1ccc(C2NC(=O)C(C#N)=C(S)N2c2ccc(C)cc2)cc1OC (stereo unspecified)	2	19	-4	0	2	/	/
O=C1CC(Nc2ccc(N3CCOCC3)cc2)C(=O)N1c1cccc(C(F)(F)F)c1 (stereo unspecified)	10	-8	-9	-1	46*	0	-1%
Cc1ccc(S(=O)(=O)c2nc(-c3cccs3)oc2N2CCC(C)CC2)cc1	3	1	8	-1	10	/	/
Cc1ccc(O)c(NC(=O)c2cccc(S(=O)(=O)N3CCCCC3)c2)c1	6	-3	17	0	2	/	/
Cc1ccc(C(=O)CCS(=O)(=O)c2ccc(Br)cc2)cc1	6	-2	1	-1	-1	/	/
CCCN(CCC)S(=O)(=O)c1ccc(C(=O)N2CCn3c4c(c5cc(C)ccc53)CCCC42)cc1 (stereo unspecified)	0	-3	2	1	1	/	/
Cc1ccc(NC(=O)COC(=O)C2CSC3(C)CCC(=O)N23)cc1S(=O)(=O)N1CCOCC1 (stereo unspecified)	4	-7	-38*	2	42*	-3	-1%
CC1CCCCN1CCNC(=O)CN1C(=O)COc2ccccc21 (stereo unspecified)	2	-1	2	0	51*	5	1%
COC(=O)NNC(=O)c1ccccc1OC	1	-5	-7	-2	-1	/	/
COc1ccc(Cl)cc1NC(=O)CN1C(=O)C(C)(C)c2cc(S(=O)(=O)N3CCCCC3)ccc21	3	-3	-18	1	-2	/	/
COc1cccc(-c2cc(C(=O)NCc3ccccc3)[nH]n2)c1	2	-6	7	-1	-3	/	/
COc1ccc(Cl)cc1C(=O)NCc1ccc2c(c1)OCO2	6	4	11	0	-8	/	/
CCc1nnc(NC(=O)CCC(=O)N2CCN(Cc3cc(Cl)ccc3OC)CC2)s1	4	-7	7	0	64*	0	2%
CCCCCn1nc(-c2ccccc2)c2nc3ccccc3nc21	37*	7	21	26	10	2	16µM*
CCCC(=O)N(c1ccc2oc(C)c(C(C)=O)c2c1)S(=O)(=O)c1ccc(C)cc1	1	-5	3	0	0	/	/
O=S(=O)(c1ccc2nc(Nc3ccc(Br)cc3F)ccc2c1)N1CCCCC1	2	-6	-11	1	-3	/	/
NS(=O)(=O)c1ccc(C(=O)Nc2ccc(-c3nc4cccnc4s3)cc2)cc1	1	9	13	1	44*	-9	1%
Cc1cccc(-c2nnc(-c3cccc(NC(=O)Cc4cccs4)c3)o2)c1	4	1	-40*	0	-6	/	/
SMILES	D1 agonist	D1 PAM	D1 antag	TRHR agonist-1	TRHR enhancer-1	TRHR enhancer-2	TRHR agonist-2
COc1ccc(OC)c(S(=O)(=O)N2CCC(c3ccncc3)CC2)c1	1	0	-4	0	4	/	/
COc1ccc(Cc2nc3ccc(C(=O)N(C)CCn4ccnc4)cc3o2)cc1OC	8	-3	3	-3	41*	0	-1%
COc1ccc(NC(=O)c2c(C)oc3ccc(O)c(CN4CCN(Cc5ccccc5)CC4)c23)cc1	2	0	-11	0	4	/	/
C#CCN(C)CC/C=C1\c2ccccc2CSc2ccccc21	3	-23	-2	74*	-3	-6	1%
Cc1ccc(C(=O)Nc2onc3c2CCCC3)cc1	0	-2	-16	0	2	/	/
O=S(=O)(NC1CCCCC1N1CCN(c2ccccc2F)CC1)c1ccc(Cl)cc1 (stereo unspecified)	6	-4	-9	33*	-9	-10	?
CCOC(=O)c1c(C)c(-c2ccccc2)n(CC(=O)NC(CC)Cc2ccccc2)c1C (stereo unspecified)	8	-7	-16	1	-4	/	/
COc1ccc(C(=O)C2CCN(C(=O)c3ccc(F)cc3)CC2)cc1	8	-4	-27	0	-4	/	/
CCC(Sc1nc2ncccc2[nH]1)C(=O)NCCc1ccccc1 (stereo unspecified)	3	-1	11	60*	2	-13	2%
O=C(Nc1cccnc1)C1COc2ccccc2O1 (stereo unspecified)	6	-8	-8	-1	10	/	/
S=c1nc(-c2sccc2OCc2ccc(Cl)cc2Cl)[nH][nH]1	-1	-5	-26	0	51*	?	1%
CCOC(=O)c1c(S(=O)(=O)N2CCCC(C(=O)N3CCN(c4cccc(C)c4C)CC3)C2)c(C)n(C)c1C (stereo unspecified)	4	-1	14	-1	1	/	/
CCc1ccc(C2CC(=O)c3c([nH]c(C(=O)OCCOc4ccccc4)c3C)C2)cc1 (stereo unspecified)	7	-2	-16	2	-3	/	/
CN(C)S(=O)(=O)c1ccc(C(=O)Nc2ccc(S(=O)(=O)NC3=NCCCCC3)cc2)cc1	7	3	-6	0	-3	/	/
COc1ccc(OC)c(NC(=O)Cn2cnc3sc(C)c(S(=O)(=O)N4CCN(c5ccccc5OC)CC4)c3c2=O)c1	2	0	-3	0	4	/	/
COc1cc(OC)c(NC(=O)CCCn2nc(C)c3c(C)n(-c4ccccc4)nc3c2=O)cc1Cl	1	0	-27	-1	5	/	/
O=C(COc1ncnc2ccccc12)NCCc1ccccc1	2	-10	-44*	0	58*	-2	-1%
C(=C\c1ccc2ccccc2n1)/c1ccccc1	3	5	42	1	-4	/	/
CCCCCc1ccc(OCCCC[n+]2ccc(C)cc2)c(CCCCC)c1	202*	20	-12	35*	-11	-13	?
COc1ccc(N(CC(=O)Nc2cccc(C(C)=O)c2)S(C)(=O)=O)cc1OC	1	6	-6	1	53*	-8	0%
O=C(CNC(=O)c1ccccc1)N/N=C/c1cccs1	0	2	9	0	0	/	/
